# High-throughput results: PubChem BioAssay, National Center for Advancing Translational Sciences (NCATS)
# Marburg entry inh = blocks Marburg virus binding to or entry into cells; Marburg virus pseudotyped entry inhibition, cell reporter; Potency, µM (highest dose often 37.8 µM), for inactives: at the top dose activity change, negative = inhibition, hits mostly inhibitors; actives 1.8% (n = 300,000); calls by dose curve; tested in HEK293 cells
# Sm TGR inh = S. mansoni TGR enzyme inhibition | Potency, µM (titrated, usually from 114 µM), for the others: at the top dose activity change, negative = inhibition, most hits filed as inhibitors | purified TGR, DTNB reduction, TNB absorbance 405 nm | actives 3% (n = 360,000); active means well fitted inhibition curve with a large enough effect; inconclusive means small, poorly fitted or top-dose-only effect; inactive means no such curve, though single readings can be large or run the other way; further: nearly all actives have a fitted effect of over 60% in size
#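 TGR 20 nM + NADPH 100 uM (dispensed conc.), cpd preinc 15 min RT; start with NADPH (500 uM addition) then DTNB (15 mM addition). Kinetic TNB absorbance, 405 nm filter. Four-parameter Hill fit across titration.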
# VACV Venus inh = vaccinia inhibition (Venus reporter); Vaccinia virus Venus reporter expression, fluorescence; Potency, µM (top dose mostly 36.5 µM), for inactives: at the highest dose activity change, negative = inhibition, usual class: inhibitors; actives 0.46% (n = 330,000); calls by dose curve; tested in A549 cells; further: nearly all actives have a fitted effect of over 30% in size
# Vaccinia mCherry = inhibitors of vaccinia virus infection (mCherry reporter signal). Vaccinia virus mCherry reporter infection, fluorescence. actives 0.63% (n = 310,000). Potency, µM (series often up to 36.5 µM), inactives show top-dose activity change, negative = inhibition, usual class: inhibitors; calls by dose curve; tested in A549 cells; further: nearly all actives have a fitted effect of over 35% in size
# LASV entry inh = blocks Lassa virus binding to or entry into cells; Lassa virus pseudotype entry inhibition, cell reporter; actives 1.2% (n = 300,000); Potency, µM (highest dose often 37.9 µM), for the others: at the highest dose activity change, negative = inhibition, actives largely listed as inhibitors; calls by dose curve; tested in HEK293 cells; further: nearly all actives have a fitted effect of over 50% in size
# FMDV antiviral = foot and mouth disease virus antiviral activity; FMDV antiviral cell-based qHTS; Potency, µM (titrated, usually from 57.9 µM), for inactives: at the top dose activity change, negative = inhibition, most hits filed as inhibitors; actives 1.2% (n = 410,000); calls by dose curve; tested in HEK293T cells; further: read-out not given here; nearly all actives have a fitted effect of over 45% in size
# Active calls of the source: *; i = inactive; ? = inconclusive; / = not tested or not shown; [ ] = remark or other dose. Shown are actives, neighbours in structure and some others; about 5.4% of the full set was active somewhere. On the % scale 0 is the no-effect control and ±100 the full control effect; potency means the concentration at half of the fitted maximal effect.
SMILES,Marburg entry inh,Sm TGR inh,VACV Venus inh,Vaccinia mCherry,LASV entry inh,FMDV antiviral
CCN(C(=O)c1cc2c(=O)n(CC)c3ccccc3c2s1)c1cccc(C(F)(F)F)c1,4%[46.1 µM],0%,-2%,-14%,-9%[46.1 µM],?
Cc1ccc(C(=O)N/N=C/c2c(O)ccc3ccccc23)cn1,/,-5%,?,2.2µM*,/,20%
CCOC(=O)C1C2C=CC3(CN(Cc4ccco4)C(=O)C13)O2 (configuration not stated),-1%,32µM*,4%,6%,6%,-2%
Cc1ccc(C)c(OCC(=O)N(Cc2ccccc2)c2c(N)n(Cc3ccccc3)c(=O)[nH]c2=O)c1,2%,/,?,28µM*,-27%,-25%
COC(CSc1ncnc2c1oc1nc3c(cc12)COC(C)(C)C3)OC,/,28µM*,/,/,/,13%
CCCCn1c(O)c(C(CC)=Nc2ccc(OCC)cc2)c(=O)[nH]c1=O,-3%,16%,/,/,0.33µM*,?
O=C(COc1ccccc1F)Nc1ccc2nc(SCC(=O)N3CCOCC3)sc2c1,?,-2%,-20%,-23%,-21%[46.1 µM],?
Cc1ccnc(Nc2ccc(CCO)cc2)n1,/,/,-10%,6%,/,28%
O=C(Nc1nc(-c2cccs2)cs1)c1ccc(S(=O)(=O)N2CCCC2)cc1,12µM*,5%,?,?,21µM*,10µM*
CCCOc1ccc(CNC(=O)c2cc3ccccn3n2)cc1,/,12%,-3%,-5%,?,28%
C1CCC(C(CC2CCCCN2)C2CCCCC2)CC1 (configuration not stated),?,-2%,13µM*,11µM*,18µM*,-25%
COc1cccc2c1[C@H](C=Cc1ccccc1)[C@@H]([C@H](O)CN=[N+]=[N-])OC2,-5%[14.2 µM],/,/,/,/,/
C[N+]1(Cc2ccccc2)CCC(C(=O)OCC2CCCC2)CC1 (configuration not stated),/,/,-11%,i,/,-9%
COC(=O)C1=C(C)NC(=O)/C1=C\c1ccc2c(c1)OCO2,0%,35µM*,/,/,16%,-3%
CN(C)C(=O)COc1ccc(S(=O)(=O)c2ccc(OCC(=O)N(C)C)cc2)cc1,-4%[46.1 µM],79µM*,-12%,i,27%[46.1 µM],7%
COc1ccc(NCC(=O)N/N=C/c2c(C)nn(Cc3ccccc3)c2Cl)cc1,?,-21%,-17%,-8%,7.9µM*,-21%
O=C(CCN1C(=O)C2C3C=CC(C3)C2C1=O)NCCN1CCCc2ccccc21 (configuration not stated),10%,?,-6%,-12%,0%,9%
Cc1ccc(S(=O)(=O)N2C[C@H]3C(=O)C[C@@H](c4ccccc4F)N(S(=O)(=O)c4ccc(C)cc4)[C@H]3C[C@H]2c2cccc3ccccc23)cc1,/,/,-9%,-14%,/,-6%
CN(C(=O)c1cccc(NC(=O)Cc2ccc(NC(=O)C3CCCN(C(=O)CCc4ccccc4)C3)cc2)c1)C1CCCCC1 (configuration not stated),/,/,?,13µM*,/,14µM*
COc1cccc(NC(=O)Cc2ccccc2)c1,5%,-11%,-7%,i,/,52%
CCc1ccc(/C=N/NC(=O)c2ccccn2)cc1,?,-7%,-26%,i,1.4µM*,13µM*
O=[N+]([O-])c1ccc(O)c(/C=N/n2cnc3ccccc32)c1,?,-13%,-10%,-8%,-23%,0%
COc1ccccc1C(=O)Oc1c(Sc2ccccc2)c(C)nn1C(C)(C)C,-15%[46.1 µM],5%,?,?,-3%[46.1 µM],?
Cc1ccc(-c2nc(CS(=O)CC(=O)NCCCc3ccccc3)c(C)o2)cc1 (configuration not stated),-28%[46.1 µM],35µM*,?,-25%,1%[46.1 µM],6%
COc1cccc(CNC(=O)CN2N=C(c3ccc(C)cc3)CCC2=O)c1,/,52%,-9%,-12%,4%[46.1 µM],-16%
SMILES,Marburg entry inh,Sm TGR inh,VACV Venus inh,Vaccinia mCherry,LASV entry inh,FMDV antiviral
O=C1NC(=O)N(c2ccccc2F)C(=O)/C1=C/c1ccc(Sc2nc3ccccc3[nH]2)o1,-1%,7.1µM*,i,i,1%,?
COc1cc2c(cc1OC)CN(S(=O)(=O)/C=C/c1ccccc1)CC2,?,-6%,-21%,i,1.3µM*,-6%
O=C(NC(=S)Nc1cccnc1)c1cccs1,20%,10µM*,-9%,i,28%,50%
CCCNC(=O)OC[C@H]1O[C@H](CCON=CC[C@@H]2C=C[C@H](OC(C)=O)[C@@H](COC(C)=O)O2)C=C[C@H]1Oc1ccc(OC)cc1,6%[14.2 µM],/,/,/,7%[14.3 µM],/
O=C(NC(=S)Nc1ccc(N2CCOCC2)c(Cl)c1)c1cncc(Br)c1,?,?,-14%,-27%,0%,-12%
Cc1cccc(C(=O)NN2C(=O)C3C(c4ccccc4)C=CC(c4ccccc4)C3C2=O)c1 (configuration not stated),?,-7%,-1%,-11%,-8%,-5%
Cc1ccc(N2CCN(C(=O)c3cn(C)c4ccc(S(=O)(=O)N5CCCC5)cc4c3=O)CC2C)cc1 (configuration not stated),-20%[46.1 µM],3%,-12%,-17%,-10%[46.1 µM],12%
CC1CN(S(=O)(=O)c2cccc(C(=O)OCc3cc(=O)oc4cc(O)ccc34)c2)CC(C)O1 (configuration not stated),?,-10%,/,/,?,22µM*
CC(C)Cn1c(N)c(C(=O)COC(=O)c2cc(-c3ccco3)nc3ccccc23)c(=O)n(C)c1=O,/,6.3µM*,-15%,-18%,/,?
CC(NC(=O)/C=C/c1ccccc1)c1ccccc1 (configuration not stated),?,10%,-9%,i,?,8%
O=C(/C=C/c1ccc2c(c1)OCO2)Nc1nncs1,/,7%,/,/,/,58%
CC(=O)Nc1ccc(S(=O)(=O)NCC2CCC(C(=O)N3CCCCCC3)CC2)cc1 (configuration not stated),-3%,-16%,-5%,-7%,3.5µM*,-17%
COc1cccc(N(CC(=O)NCCSCc2ccco2)S(=O)(=O)c2ccccc2)c1,?,?,-20%,-16%,?,-16%
CCCC(O)(CCC)C(=O)NN(C(=O)CCl)c1ccccc1,?,11µM*,/,/,?,?
CCN(CC)c1ccc(NS(=O)(=O)c2cc(-c3onc(C)c3C)ccc2OC)c(C)c1,/,?,-13%,-15%,?,3%
COc1ccccc1-c1noc(-c2ccc(NCc3cccnc3)c([N+](=O)[O-])c2)n1,10%[46.1 µM],-2%,-16%,-10%,5%[46.1 µM],-2%
COc1ccccc1N1CCN(C(=O)c2cc(C(C)(C)C)oc2C)CC1,10µM*,?,-14%,-31%,-29%[46.1 µM],-16%
Cc1ccc(C)c(CN2C(=O)c3ccccc3S(=O)(=O)c3ccc(C(=O)N(C)C4CCCCC4)cc32)c1,?,-2%,-14%,-19%,-22%[46.1 µM],20%
Cc1cc(C(=O)N/N=C/c2cc(Br)ccc2OC(=O)c2ccccc2)n[nH]1,10µM*,-1%,?,/,?,-8%
